Measurements reported in PubChem BioAssay (NCI).
Compounds without any hit were thinned out: in the full panel of roughly 79,000, 15% have a hit. Activity calls are given as the source filed them. Rule as the data show it: active = growth inhibition above about 70%; inactive = the rest.

Assays:
[1] = NCI Yeast Anticancer Drug Screen. Data for the rad52 strain (AID 147);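 also: 0% = growth of vehicle-treated control cultures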; settings: S. cerevisiae rad52 mutant growth inhibition, hits give high values
How it was run: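 Here a repair-compromised yeast strain receives each compound; its growth is then quantified and normalised to vehicle-only controls.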

[2] = NCI Yeast Anticancer Drug Screen. Data for the wt1 strain (AID 149);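 also: 0% = growth of vehicle-treated wt1 cultures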; settings: S. cerevisiae wt1 strain (SPY 50644) growth inhibition, hits give high values
How it was run: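 Yeast wt1 strain exposed to compounds; growth inhibition measured relative to vehicle-treated controls.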

[3] = NCI Yeast Anticancer Drug Screen. Data for the rad50EPP+ strain (AID 151);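 also: 0% = growth of vehicle-treated control cultures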; settings: S. cerevisiae rad50 mutant strain, hits give high values
How it was run: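 Read-out is yeast growth inhibition relative to vehicle; cells used were the rad50EPP+ strain.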

[4] = NCI Yeast Anticancer Drug Screen. Data for the mgt1 strain (AID 153); settings: S. cerevisiae mgt1 mutant growth inhibition, hits give high values
How it was run: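 Measured: inhibition of mgt1 yeast growth by compound, normalized to vehicle-treated cultures.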

[5] = NCI Yeast Anticancer Drug Screen. Data for the rad50 strain (AID 155);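 also: 0% = growth of vehicle-only cultures of the same strain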; settings: S. cerevisiae rad50 strain growth inhibition, hits give high values
How it was run: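 Yeast carrying a defined DNA repair defect were exposed to test compounds, and growth was compared with vehicle-treated controls to give percent inhibition.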

[6] = NCI Yeast Anticancer Drug Screen. Data for the mec2-1 strain (AID 157); settings: S. cerevisiae mec2-1 strain, hits give high values
How it was run: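 Using mec2-1 yeast: add compound, measure growth, express inhibition versus vehicle-treated cultures.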

[7] = NCI Yeast Anticancer Drug Screen. Data for the rad14 strain (AID 159);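 also: 0% = growth of vehicle-treated control cultures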; settings: S. cerevisiae rad14 strain growth inhibition, hits give high values
How it was run: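 Yeast cells carrying a defined DNA-repair defect were exposed to compounds, and growth inhibition was calculated relative to vehicle-treated control cultures.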

[8] = NCI Yeast Anticancer Drug Screen. Data for the sgs1 mgt1 strain (AID 161);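 also: 0% = growth of cultures given vehicle only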; settings: S. cerevisiae sgs1 mgt1 strain, hits give high values
How it was run: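 This yeast growth screen uses a strain with defined DNA-repair lesions; compound-treated growth is compared with vehicle-treated growth.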

[9] = NCI Yeast Anticancer Drug Screen. Data for the CLN2oe strain (AID 163);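 also: 0% = growth of vehicle-only control cultures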; settings: S. cerevisiae CLN2oe strain, hits give high values
How it was run: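 Whole-cell yeast growth assay. A strain engineered for altered cell-cycle control received compound, and inhibition relative to vehicle-treated cultures was recorded.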

[10] = NCI Yeast Anticancer Drug Screen. Data for the cln2 rad14 strain (AID 165);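 also: 0% = growth equal to vehicle treated cultures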; settings: S. cerevisiae cln2 rad14 strain, hits give high values
How it was run: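 Yeast strain cln2 rad14, bearing defects in cell cycle control and DNA repair, serves as the test system; values reflect growth inhibition compared with vehicle.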

[11] = NCI Yeast Anticancer Drug Screen. Data for the bub3 strain (AID 167); settings: S. cerevisiae bub3 mutant strain, hits give high values
How it was run: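 Compounds were applied to a genetically altered yeast strain carrying a cell-cycle control defect. Growth inhibition was scored against vehicle-treated controls.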

[12] = NCI Yeast Anticancer Drug Screen. Data for the wt2 strain (AID 169);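 also: 0% = growth of vehicle-treated yeast cultures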; settings: S. cerevisiae wt2 strain growth inhibition, hits give high values
How it was run: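 Treated yeast vs. vehicle-treated yeast: growth inhibition determined.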

[13] = NCI Yeast Anticancer Drug Screen. Data for the mlh1 strain (AID 171);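 also: 0% = growth of vehicle-treated control cultures of the same strain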; settings: S. cerevisiae mlh1 strain growth inhibition, hits give high values
How it was run: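 A yeast strain with a defined genetic lesion serves as the test organism. Cultures receive compound or vehicle, and growth is measured.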

[14] = NCI Yeast Anticancer Drug Screen. Data for the sgs1 strain (AID 173);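 also: 0% = growth of vehicle-only control cultures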; settings: S. cerevisiae sgs1 mutant, hits give high values
How it was run: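 A genetically defined yeast mutant is incubated with the test compound, and its growth is compared to that of the same strain given vehicle.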

[15] = NCI Yeast Anticancer Drug Screen. Data for the mlh1 rad18 strain (AID 175); settings: S. cerevisiae mlh1 rad18 strain growth inhibition, hits give high values
How it was run: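 Steps: expose repair-defective yeast to compound; measure growth; express inhibition against vehicle-treated controls.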

[16] = NCI Yeast Anticancer Drug Screen. Data for the rad18 strain (AID 177); settings: S. cerevisiae rad18 mutant growth inhibition, hits give high values
How it was run: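 Measured value is growth inhibition of a yeast strain bearing a DNA repair alteration, referenced to vehicle-treated cells.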

[17] = at 5.0 µM (retest, dose inferred, filed as 0.5)
[18] = at 50.0 µM (retest, dose inferred, filed as 5.0)

Measured: growth inhibition

OC(COc1cccc2ccccc12)CN1CCOCC1 (stereo not drawn)
active: [5]; [18] 78% | [5]; at 50.0 µM 71.5% | [8]; [18] 71% | [9]; at 100.0 µM 72% | [10]; at 50.0 µM 73.5%
inactive: [1]; at 1.2 µM 15% | [1]; at 3.7 µM 32% | [1]; at 11.0 µM 44% | [1]; at 33.0 µM 51% | [1]; at 100.0 µM 50% | [2]; at 1.2 µM 13% | [2]; at 3.7 µM 23% | [2]; at 11.0 µM 30% | [2]; at 33.0 µM 31% | [2]; at 100.0 µM 30% | [3]; at 1.2 µM -5% | [3]; at 3.7 µM -6% | [3]; at 11.0 µM -9% | [3]; at 33.0 µM -9% | [3]; at 100.0 µM -3% | [4]; at 1.2 µM 8% | [4]; at 3.7 µM 26% | [4]; at 11.0 µM 42% | [4]; at 33.0 µM 52% | [4]; at 100.0 µM 55% | [5]; at 1.2 µM 11% | [5]; at 3.7 µM 19% | [5]; [17] 54% | [5]; at 11.0 µM 42% | [5]; at 33.0 µM 37% | [5]; at 100.0 µM 36% | [6]; at 1.2 µM 9% | [6]; at 3.7 µM 17% | [6]; [17] 24% | [6]; at 11.0 µM 23% | [6]; at 33.0 µM 27% | [6]; [18] 46% | [6]; at 50.0 µM 37% | [6]; at 100.0 µM 39% | [7]; at 1.2 µM 41% | [7]; at 3.7 µM 39% | [7]; at 11.0 µM 45% | [7]; at 33.0 µM 49% | [7]; at 100.0 µM 52% | [8]; [17] 43% | [8]; at 50.0 µM 46.5% | [9]; at 1.2 µM 21% | [9]; at 3.7 µM 48% | [9]; at 11.0 µM 61% | [9]; at 33.0 µM 69% | [10]; [17] 14% | [10]; [18] 59% | [11]; at 1.2 µM 8% | [11]; at 3.7 µM 25% | [11]; [17] 35% | [11]; at 11.0 µM 29% | [11]; at 33.0 µM 57% | [11]; [18] 60% | [11]; at 50.0 µM 49.1% | [11]; at 100.0 µM 47% | [12]; at 1.2 µM 17% | [12]; at 3.7 µM 27% | [12]; at 11.0 µM 32% | [12]; at 33.0 µM 39% | [12]; at 100.0 µM 35% | [13]; at 1.2 µM 11% | [13]; at 3.7 µM 21% | [13]; at 11.0 µM 33% | [13]; at 33.0 µM 18% | [13]; at 100.0 µM 37% | [14]; at 1.2 µM 29% | [14]; at 3.7 µM 49% | [14]; at 11.0 µM 61% | [14]; at 33.0 µM 59% | [14]; at 100.0 µM 56% | [15]; [17] 37% | [15]; [18] 49% | [15]; at 50.0 µM 37.3% | [16]; at 1.2 µM 32% | [16]; at 3.7 µM 39% | [16]; at 11.0 µM 55% | [16]; at 33.0 µM 64% | [16]; at 100.0 µM 51%
